SKN-1 block – suppressors of acrylamide-induced Pgst-4::GFP reporter in worms, primary screen, SKN-1 inhibitor project, whole organism, uHTS, GFP/RFP fluorescence ratio, strain VP596 | 360,000 tested, 0.49% active | inhibition, % at 21.8 µM | C. elegans VP596 Pgst-4::GFP/RFP ratio, 24 h | AID 624304, 2012;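 active means interference check ratio from 0.5 to 1.5 plus GFP to RFP signal ratio inhibition reaching or exceeding a fixed threshold, cut at about 30% in these data, passing the limit was not always enough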
NR3A LBD binder – binders of NR3A ligand-binding domain, primary screen, biophysical, differential scanning fluorimetry, uHTS | 340,000 tested, 2.5% active | Tm shift relative to glycine control, % at 25 µM | Glutamate receptor ionotropic, NMDA 3A (GRIN3A) ligand-binding domain | AID 1259313, 2017 | NR3A LBD differential scanning fluorimetry, Tm shift; 0% = protein alone, 100% = glycine-bound protein;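 active means melting temperature shift of at least 10% of the positive control shift, at one fixed dose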
NadD block – inhibitors of S. aureus NadD, primary screen, biochemical, colorimetric, uHTS; Nicotinate-nucleotide adenylyltransferase NadD (Staphylococcus aureus N315); purified NadD enzyme, colorimetric absorbance read-out; inhibition, % at 20 µM; 360,000 tested, 0.78% active; AID 602399, 2012; in the data active means inhibition above about 26%
SMARCA2 activ – SMARCA2 (BRM) function activators, primary screen, cell-based, luminescence, high throughput. MG213 cells, MMTV-luciferase reporter, dexamethasone, overnight. activation, % at 9.1 µM. 370,000 tested, 1% active; in the data active means activation above about 7.8%;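 further: 0% = vehicle wells and 100% = reference activator wells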
esBAF inh – Bmi1 luciferase reporter increase in mESCs, primary screen, esBAF inhibitor project, mouse ES cells, Bmi1 luciferase knock-in, single point; reporter increase, % at 12.5 µM; AID 602393, 2012; 350,000 tested, 2% active; 24 h; 100% = twice the neutral-well signal; in the data active means activation above about 40%;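 further: 0% = median of the plate's neutral control wells and 100% = double that signal; a rise in the Bmi1 reporter signal indicates esBAF inhibition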
Vif imaging – HIV Vif self-association inhibitors, primary screen, imaging, HEK293T, single point. HEK293T cells, Vif self-association by quenched fluorescence, 24 h. inhibition, % at 7.49 µM. 340,000 tested, 0.35% active. AID 602346, 2012; in the data active means inhibition above about 50%, passing the limit was not always enough
SMARCA2 conf – SMARCA2 (BRM) function activators, confirmation, cell-based, luminescence, triplicate. 3,500 tested, 30% active. MG213 cells, MMTV-luciferase with dexamethasone, overnight; MG213 cells expressing E1A, Rb sequestered; DMSO wells 0%, reference activator 100%. activation, % at 9.1 µM. shares compounds with SMARCA2 activ;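 active means activation above its plate's cutoff, the mean activation of tested wells plus 3 SD, cut at about 7.9% in these data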
VP16 Luc act – GAL4-VP16 luciferase reporter activation, counter-screen for SMARCA2 (BRM) activator project, cell-based, pG5luc, luminescence, high throughput | shares compounds with SMARCA2 activ | HEK293 GAL4-VP16 pG5luc reporter; scaled: DMSO wells 0%, SAHA wells 100% | activation, % at 9.1 µM | 3,500 tested, 41% active | AID 686939, 2013;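 active means activation above the solvent-only control well mean plus 3 SD, averaged across control plates, cut at about 5.2% in these data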
Active calls of the source: *; · = no result shown. Most compounds without a hit are left out; they make up all but 5.2% or so of the library.

SMILES	SKN-1 block	NR3A LBD binder	NadD block	SMARCA2 activ	esBAF inh	Vif imaging	SMARCA2 conf	VP16 Luc act
Cc1ccc(C)c(C(=O)NC2CC(C)(C)NC(C)(C)C2)c1	2	-2	-1	4	-6	-4	·	·
C[C@@H]1CCCCO[C@@H](CN(C)C(=O)Nc2ccc(C(F)(F)F)cc2)[C@H](C)CN([C@H](C)CO)C(=O)c2cc(NC(=O)c3ccncc3)ccc2O1	·	·	·	·	2	·	·	·
CCCOc1cccc(C(=O)NC(=S)Nc2cccc(C(F)(F)F)c2)c1	8	-2	11	-2	-3	0	·	·
Cc1cc(C)cc(Nc2ccc(C(=O)O)cc2N)c1	-14	-1	-2	-1	22	-4	·	·
COc1ccc(NC(=O)Cn2nnc(-c3ccccc3NS(=O)(=O)c3ccc(OC)cc3)n2)cc1	4	1	-4	-2	·	-8	·	·
C[C@@H]1CN([C@H](C)CO)C(=O)c2cc(NC(=O)C3CCCCC3)ccc2O[C@@H](C)CCCCO[C@H]1CN(C)Cc1ccc2c(c1)OCO2	·	·	·	·	-6	·	·	·
Cc1ccc(C)c(C(=O)Cn2ncc(Cl)c(Cl)c2=O)c1	8	0	-1	30*	·	-1	-14	1
O=Cc1cn(-c2ccccc2)nc1-c1ccccc1	12	-3	-10	2	39	0	·	·
CO[C@@H]1CN(C)C(=O)c2cc(NC(C)=O)ccc2OC[C@@H](C)N(C(=O)c2cnccn2)C[C@H]1C	·	·	·	·	-6	·	·	·
O=C(NC(=S)Nc1ccccn1)c1cccc([N+](=O)[O-])c1	20	0	4	8.8*	·	-3	5	7.5*
CC(=O)Nc1cccc(-c2cc(NC(C)=O)c3ncc(-c4cccc(C(C)=O)c4)n3c2)c1	9	·	-8	8.9*	11	-4	4	1
O=c1c2cc(F)ccc2sn1-c1ccccc1Cl	2	·	7	9.0*	-1	-4	-2	0
CO[C@H]1CC[C@H]2CCOc3ccc(C#N)cc3C(=O)N(C)CCCC(=O)N(C)C[C@@H]1O2	·	·	·	·	5	·	·	·
CN(C)C(=O)C[C@@H]1CC[C@H](NC(=O)C2CC2)[C@H](CO)O1	·	·	·	·	-1	·	·	·
COc1ccc(/C=N/NC(=O)c2nnn(-c3nonc3N)c2-c2cccs2)cc1OC	-2	9	10	-1	4	-5	·	·
Cc1n[nH]c(=S)n1/N=C/c1cccc(OCc2ccccc2)c1	6	0	-4	8.6*	·	-7	-1	2
CC(C)=CCNc1ncnc2c1c(C#N)cn2C1OC(CO)C(O)C1O (centres undefined)	14	4	-2	41*	·	2	59*	0
COCCN1CCCc2nc(-c3ccc(Br)cc3)ccc21	·	·	·	11*	·	·	7	7.8*
Cc1cccc(N=Nc2cnc(N)s2)c1	3	0	-3	8.1*	·	-1	4	4
O=C(COC(=O)CNS(=O)(=O)c1cccc(Br)c1)NC(=O)Nc1ccc2c(c1)OCCO2	8	-7	-1	11*	·	3	8	1
O=C(Nc1nnc(Cc2ccc(Cl)cc2)s1)C1CCCO1 (centres undefined)	6	-1	-9	-1	·	12	·	·
Cc1ccc(S(=O)(=O)Nc2ccc3nc(C)sc3c2)cc1	-8	1	-2	·	·	0	·	·
Cc1ccc(OCC(O)CN2CCOCC2)c(C)c1 (centres undefined)	4	2	2	8.3*	6	-2	-2	1
COc1ccc(S(=O)(=O)Nc2ccc3c(c2)C(=O)N([C@@H](C)CO)C[C@H](C)[C@H](CN(C)C(=O)Nc2ccc(C(F)(F)F)cc2)O3)cc1	·	·	·	·	1	·	·	·
CCc1ccc2[nH]c(=O)c(CN(Cc3nnnn3C3CCCC3)C3CCCCC3)cc2c1	7	-1	3	8.3*	9	2	-1	5.8*
SMILES	SKN-1 block	NR3A LBD binder	NadD block	SMARCA2 activ	esBAF inh	Vif imaging	SMARCA2 conf	VP16 Luc act
COc1cccc(NC(=O)N[C@@H]2CC[C@H](CC(=O)NCc3ccncn3)O[C@@H]2CO)c1	·	·	·	·	-2	·	·	·
O=c1c(C=NCc2cccnc2)c(C(F)(F)F)[nH]n1-c1nc2ccccc2s1	-13	-14	11	12*	·	·	11*	7.5*
COc1ccc(-c2cc(-c3cc(C)ccc3O)[nH]n2)cc1	6	14*	1	16*	·	-11	17*	5.8*
O=[N+]([O-])c1cc(O)c2ncccc2c1	·	-2	·	21*	·	·	1	2
Oc1ccccc1-c1nnc(COc2ccc(Cl)cc2Cl)o1	1	1	-2	9.3*	12	6	5	13*
Cc1ccc2cc3c(N)c(C(=O)N4CCOCC4)sc3nc2c1	12	-17	1	9.5*	·	10	14*	14*
COc1ccc2nc(N3C(=O)CNC3=S)sc2c1	4	2	-1	8.6*	·	6	14*	10*
COc1cc(/C=N/n2cnnc2)ccc1OCc1ccccc1	1	2	-4	8.1*	21	3	5	0
COc1ccc(C(=O)c2sc(Nc3ccccc3F)nc2N)cc1	6	-7	-3	16*	40	-11	11*	12*
COc1ccc(NC(=O)N(C)C[C@@H]2OCCCC[C@@H](C)Oc3ccc(NS(=O)(=O)c4ccc(F)cc4)cc3C(=O)N([C@H](C)CO)C[C@@H]2C)cc1	·	·	·	·	-7	·	·	·
O=C(Cn1cc(SCc2cccc(Cl)c2)c2ccccc21)N1CCOCC1	11	-9	-3	18*	62*	-10	3	5.4*
C[C@H]1CN([C@@H](C)CO)C(=O)c2cccc(NC(=O)c3ccc(-c4nccs4)cc3)c2O[C@H]1CN(C)S(=O)(=O)c1cn(C)cn1	·	·	·	·	-4	·	·	·

Assay outcomes deposited in PubChem BioAssay by several laboratories.
